# ALDH1A1 inh = blocks purified human ALDH1A1 activity. P00352. Purified ALDH1A1, NADH fluorescence, propionaldehyde substrate. Potency, µM (titrated, usually from 75.3 µM), actives largely listed as inhibitors. actives 7.3% (n = 220,000). AID 1030
# Target sequence (P00352 whole entry, looked up): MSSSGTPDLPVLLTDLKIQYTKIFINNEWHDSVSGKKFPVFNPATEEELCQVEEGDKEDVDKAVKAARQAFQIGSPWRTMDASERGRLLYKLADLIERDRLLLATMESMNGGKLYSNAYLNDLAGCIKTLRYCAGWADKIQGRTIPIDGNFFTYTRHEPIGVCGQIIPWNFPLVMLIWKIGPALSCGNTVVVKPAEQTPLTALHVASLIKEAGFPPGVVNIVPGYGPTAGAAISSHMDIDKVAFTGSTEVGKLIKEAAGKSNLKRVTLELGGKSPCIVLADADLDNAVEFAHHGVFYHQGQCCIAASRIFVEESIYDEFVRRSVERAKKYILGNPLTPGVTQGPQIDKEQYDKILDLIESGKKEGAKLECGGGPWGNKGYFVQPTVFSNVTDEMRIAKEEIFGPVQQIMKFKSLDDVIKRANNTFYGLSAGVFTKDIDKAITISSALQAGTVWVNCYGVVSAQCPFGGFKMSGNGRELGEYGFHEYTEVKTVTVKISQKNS
# 12-hLO inh = inhibitors of human 12-lipoxygenase (ALOX12). purified 12-hLO, xylenol orange hydroperoxide absorbance. Potency, µM (series often up to 57.1 µM), usual class: inhibitors. actives 0.12% (n = 150,000). AID 1452; active means well fitted curve in the direction sought with a large enough effect; inconclusive means small, poorly fitted or top-dose-only effect, or another doubt; inactive means no such curve, though single readings can be large; an effect the other way counts as inactive or inconclusive; further: nearly all actives have a fitted effect of over 55% in size
#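 Hydroperoxide output read as Fe(III)-xylenol orange absorbance, 573-to-405 nm ratio, after 30 min reaction with 40 uM arachidonic acid. Enzyme: 150 nM purified human 12hLO, 15 min compound preincubation; 25 mM Hepes pH 7.0, room temperature.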
# IMPase Li cell = IMPase inhibition in cells with lithium potentiation | CHO-M1 cells, IP1 TR-FRET (IP-One), carbachol + lithium | Potency, µM (top dose mostly 59.4 µM), most hits filed as inhibitors | AID 1457 | actives 0.35% (n = 210,000); active means well fitted curve in the direction sought with a large enough effect; inconclusive means small, poorly fitted or top-dose-only effect, or another doubt; inactive means no such curve, though single readings can be large; an effect the other way counts as inactive or inconclusive;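 further: IP1 builds up when IMPase is blocked and the TR-FRET signal falls; nearly all actives have a fitted effect of over 50% in size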
#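 CHO-M1, 2000 cells/well, 16–30 h culture; cpd + low Li+, 30 min 37C; lysis with d2-IP1/Eu-anti-IP1 Ab, 10 min RT; TR-FRET 665/620 ratio and 620 channel; AC50 via Hill.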
# PNC assembly inh = blocks assembly of the perinucleolar compartment | actives 3.1% (n = 140,000) | PC3M PTB-GFP, PNC prevalence imaging, 16 h; stronger effect = lower value | activity change (PNC), negative = inhibition, % at 10 µM;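 active means readout at or below -70, meaning at least 70% loss of cells showing the perinucleolar compartment, a nuclear body marking cancer cells; inconclusive means readout between -30 and a set limit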
#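 PC3M cells stably expressing PTB-GFP, 750–1000 cells/well, treated 16 h at 37 °C with compound (23 nl of library stock), in duplicate. After paraformaldehyde fixation and Hoechst stain, imaged at 20x; PNC prevalence scored by image analysis.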
# IMPase cell inh = cell-permeable inhibitors of inositol monophosphatase (IMPase); P97697; CHO-M1 cells, IP1 accumulation, HTRF TR-FRET ratio; inhibition (IP1 accumulation), % at 46.1 µM; 120,000 tested, under 10 active; AID 901; active means well fitted curve in the direction sought with a large enough effect in the signal ratio, not every such curve was filed as active; inconclusive means small, poorly fitted or top-dose-only effect, or a change in a side signal; inactive means no such curve, though single readings can be large or run the other way; the % refers to the signal ratio;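 further: cells stimulated with carbachol in lithium chloride buffer; higher means more IMPase inhibition seen as more IP1 and lower FRET ratio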
#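 CHO-M1, 2000 cells/well, cultured 16–30 h; cpd up to 46 uM; carbachol (50 uM solution, stimulation buffer w/ 50 mM LiCl, pH 7.4), 30 min 37C; IP-One TR-FRET, 10 min RT; Ex 320/Em 665, 620; Hill-fit AC50.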
# HPGD inh = HPGD (human) dehydrogenase inhibition | actives 4.3% (n = 150,000) | AID 894 | Potency, µM, most hits filed as inhibitors | purified HPGD, NADH fluorescence kinetic, PGE2 substrate | P15428
#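 20 nM HPGD preincubated 15 min at room temperature with compound in 50 mM Tris-HCl pH 8, 0.01% Tween 20. Started with 1 mM NAD+ and 30 uM prostaglandin E2; NADH fluorescence (360/450 nm) read 5 times over 30-s intervals, last minus first.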
# Numbers stand for hits; – = inactive; ? = inconclusive; · = no result given; [ ] = dose if it differs, or a comment. Sampled rows, rich in hits. Any-hit rate of the full collection: about 11%. Unless noted, the call rests on the fitted dose curve; in most records, active means well fitted inhibition curve with a large enough effect (not every such curve was filed as active); inconclusive means small, poorly fitted or top-dose-only effect, or another doubt; inactive means no such curve, though single readings can be large or run the other way.
SMILES,ALDH1A1 inh,12-hLO inh,IMPase Li cell,PNC assembly inh,IMPase cell inh,HPGD inh
CC1=C([N+](=O)[O-])C(c2ccccc2)C2=C(N1)c1ccccc1C2=O (stereo not drawn),?,–,–,?,–,22.4µM
CC(=O)Oc1cccc(N2C(=O)c3ccc(C(=O)Nc4cccnc4)cc3C2=O)c1,18µM,·,–,·,·,·
C(=N/Nc1nnc2c(n1)[nH]c1ccccc12)/c1cccnc1,–[13.5 µM],–[11.4 µM],–,·,·,–
COc1ccc(C(=O)[C@]2(C)C=C(c3ccc(OC)cc3)[C@H](C)C2)cc1,–,·,–,·,·,–
O=C(O)c1ccc(-c2ccc(/C=C3\NC(=O)N(Cc4ccc(Cl)cc4)C3=O)o2)cc1Cl,?,·,–,·,·,·
Cc1ccc(Cn2nnc3c(=O)n(Cc4cccc(C)c4)cnc32)cc1,–,–,–,?,–,5µM
Cc1ccccc1C(=O)Nc1cccc(NC(=S)NC(=O)c2cccs2)c1,?,–,–,–,–,–
Cc1ccc(-n2[nH]c(C)c(C=Nc3ccc(S(=O)(=O)Nc4nccs4)cc3)c2=O)cc1,–,–,–,–,·,?
Fc1c(F)c(F)c(CSc2nc3ccccc3[nH]2)c(F)c1F,–,–,–,–,–,–
CC(=O)N1N=C(c2ccco2)CC1c1cccs1 (stereo not drawn),3.55µM,–,–,–,–[1.84 µM],–
Cc1c(C(=O)NCCN2CCOCC2)oc2ccc(S(=O)(=O)N3CCCCCC3)cc12,25.1µM,–,–,?,–,–
CC(C)C[C@@H](CC(=O)N[C@@H](CCC(=O)O)CC(=O)O)NC(=O)[C@@H]1CNCC[C@H]1NC(=O)C[C@H](CCCN)NC(=O)C[C@H](Cc1ccccc1)NC(=O)[C@@H]1CNCC[C@H]1N,–,–,–,·,·,–
O=C(Nc1ccccc1C(=O)N1CCOCC1)c1cccc(S(=O)(=O)N2CCCC2)c1,–,–,–,-90,–,–
c1ccc(-n2ncc3c(NCc4ccco4)ncnc32)cc1,?,–,?,–,–,?
COC(=O)N1CCC[C@@]2(CCN(C(=O)Nc3cccc(F)c3)C2)C1,–,–,–,·,·,–
Cc1n[nH]c(=S)c2nn(-c3cccc(Cl)c3)c(C)c12,–,–,?,–,–,–
CCOc1ccccc1C(=O)Nc1cccc(-c2nnc(-c3ccccc3)o2)c1,?,–,–,–,?,?
O=C(c1cc2c(s1)CCCC2)N1CCN(Cc2ccc3c(c2)OCO3)CC1,14.1µM,–,–,–,–,–
COC(=O)c1sc(NC(C)=O)c(C(=O)OC)c1C,?,–,–,?,–,32µM
CC(C)C(N)C(=O)O (stereo not drawn),–,·,–,·,·,·
C=C(C)CSC1=C(C#N)C(c2ccccc2)CC(=O)N1 (stereo not drawn),6.3µM,–,·,·,·,25µM
O=C(c1nn2c(C(F)(F)F)cc(-c3ccco3)nc2c1Br)N1CCCc2ccccc21,7.9µM,?,–,?,–,–
Cc1noc(C)c1C(=O)N1CCC2(CC1)CN(C(=O)Nc1cccc(F)c1)C2,–,–,–,·,·,–
O=C(CSc1nc(O)c(C/C=C/c2ccccc2)c(=O)[nH]1)Nc1cccc(F)c1,·,·,·,·,–,·
COc1ccc(C(=O)N/N=C(\C)c2ccc3c(c2)C2C=CCC2C(c2ccccc2)N3)cc1 (stereo not drawn),11µM,?,–,–,–,–
SMILES,ALDH1A1 inh,12-hLO inh,IMPase Li cell,PNC assembly inh,IMPase cell inh,HPGD inh
O=C(C1=C[C@@H]2[C@H]3C(=O)N(c4cccc(Cl)c4)C(=O)[C@H]3[C@@H](C(=O)c3ccc(Cl)cc3)N2C=C1)c1ccccc1,?,–,–,–,·,–
O=c1nc2c(O)cccn2c2c1c(=O)[nH]c1ccccc12,20µM,–,–,?,–,?
COC(=O)c1ccc(C(NC(=O)OCc2ccccc2)/C(=C/[C@@H](C)C(=O)NCc2ccc(S(C)(=O)=O)cc2)c2cccnc2)cc1 (stereo partly drawn),?,–,–,·,·,–
COc1cccc(Nc2ncc3nc(-c4ccccc4)c(=O)n(C[C@H]4CCCO4)c3n2)c1,–,–,–,·,·,–
Oc1ccc(O)cc1,–,–,–,·,–,7.9µM
NC(N)=N[C@H](CC(=O)O)c1ccccc1,–[13.5 µM],–[11.4 µM],–,·,·,–
O=C(Nc1ccc2oc(-c3cccnc3)nc2c1)c1ccc(-c2cccc(OC(F)(F)F)c2)o1,·,·,·,·,–,·
Cc1c(C(=O)O)sc2nc(CSc3nnc(-c4ccc(F)cc4)n3C)[nH]c(=O)c12,18.9µM,·,–,·,·,·
CCOC(=O)C1(CCCc2ccccc2)CCN(C(=O)CCC2=NNC(=O)CC2)CC1,2µM,·,–,·,·,·
Cc1cc(OCC(=O)Nc2ccncc2)ccc1[N+](=O)[O-],10µM,·,–,·,·,·

# From PubChem BioAssay
